Each structure is given as a SMILES string. Screen size: about 190,000 compounds; about 1,300 (0.68%) were called active. The full list was thinned out, with actives kept by preference. Values without a mark were called inactive. Cut-off read from the data, not from the text of the source: active = inhibition above about 50%; inactive = the rest.

Sequence of Mannose-6-phosphate isomerase (Homo sapiens) (P34949 whole entry, looked up): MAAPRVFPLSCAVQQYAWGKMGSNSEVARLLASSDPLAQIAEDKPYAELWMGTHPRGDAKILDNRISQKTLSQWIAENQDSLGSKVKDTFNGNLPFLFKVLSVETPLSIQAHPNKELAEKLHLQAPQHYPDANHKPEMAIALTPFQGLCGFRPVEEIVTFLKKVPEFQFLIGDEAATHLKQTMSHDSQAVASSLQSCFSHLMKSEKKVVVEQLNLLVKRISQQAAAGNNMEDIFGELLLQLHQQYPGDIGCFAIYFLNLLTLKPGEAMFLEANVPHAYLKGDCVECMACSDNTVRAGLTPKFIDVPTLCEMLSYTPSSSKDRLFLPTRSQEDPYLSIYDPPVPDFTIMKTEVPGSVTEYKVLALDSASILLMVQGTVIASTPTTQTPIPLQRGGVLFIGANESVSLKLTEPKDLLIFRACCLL

This experiment has as its target Mannose-6-phosphate isomerase (Homo sapiens) (UniProt P34949). The experiment can be described thus: human PMI inhibitors, high substrate, primary screen, biochemical, fluorescence intensity, high mannose 6-phosphate (AID 1220). To be noted: recombinant PMI enzyme, coupled fluorescence intensity; at 20 µM; stronger effect = higher value.
As for `CCOC(=O)Cn1nc(C)n(-c2c(C)cccc2C)c1=O`, the inhibition (commonly the drop in the measured response relative to a control, in per cent) is 8.1%. In the case of `Cc1c(Nc2cc(N3CCCCCC3)c3nonc3c2[N+](=O)[O-])c(=O)n(-c2ccccc2)n1C`, the inhibition is 51.5% (active). The value for `O=C(Cc1cccs1)Nc1ccc(S(=O)(=O)N2CCCC2)cc1` was 39.8%; that for `CC(C)CNC(=S)N(Cc1ccco1)Cc1cc2cc3c(cc2[nH]c1=O)OCCO3` was 12.4%. As for `CN(C(=O)COc1ccccc1)c1nnc(-c2cccnc2)s1`, the figure is -0.3%. For `COc1ccc(C(=O)CCNc2ccc(C)c(Cl)c2)cc1`, the inhibition is 0.5%. The value for `Cc1ccc(NC2=C/C(=N\S(=O)(=O)c3cccs3)c3ccccc3C2=O)c(C)c1` was 50.1% (active). As for `CCC(C)N(C(=O)CSc1nc(-c2ccccc2)cs1)C1CCS(=O)(=O)C1` (stereo not drawn), the figure is 3.2%; as for `CSc1ccc(CN2CCN(Cc3ccc([N+](=O)[O-])cc3)CC2)cc1`, 4%; as for `C=CCSc1nc(-c2ccc3c(c2)OCO3)cc(C(F)(F)F)c1C#N`, 11.5%. With `CC(C)N1CCN(c2ccncc2S(=O)(=O)N2CCOCC2)CC1`, the inhibition is -5.7%.

For the molecule `Cc1ccc2cc(S(=O)(=O)NCCCN3CCOCC3)ccc2c1`, the inhibition is 4.1%. The value for `O=C(CNC(=S)N(CCCN1CCOCC1)Cc1cccs1)N1CCCCCC1` was 55.1% (active). As for `CCSc1nnc(NC(=O)C2CC(=O)N(Cc3ccc(C)cc3)C2)s1` (stereo not drawn), the figure is -13.3%; as for `CC1=NC(C)(C)Cc2ccccc21`, 11%.

As to `O=C(Nc1cccc2ccccc12)N1CCN(c2ncccn2)CC1`, the inhibition was 68.9% (active). Regarding `CCCCNC(=O)c1ccc(N2CCC3(CC2)OCCO3)c([N+](=O)[O-])c1`, the inhibition was 2.4%. As for `O=[N+]([O-])c1cccc(/C=N/NC2=NCCCCC2)c1`, the figure is -4.3%. The value for `NC(=O)C1=C[C@@H](c2ccc(C(F)(F)F)cc2)C[C@@H](OCc2ccc(CO)cc2)O1` was 61.6% (active); that for `Nc1ccccc1C(=O)N1CCCC1` was 8.2%. As for `COCCn1c(C)cc(C(=O)COc2cccnc2[N+](=O)[O-])c1C`, the figure is 59.4% (active); as for `CCC(=O)Nc1cc2[nH]c(=O)cc(C)c2cc1C`, 54.6% (active). In the case of `Clc1ncn(C23CC4CC(CC(C4)C2)C3)n1`, the inhibition was -0.3%.

As for `Cn1c(SCC(=O)N/N=C/C=C/c2ccco2)nc2ccccc21`, the inhibition is 45.7%. As for `OC(c1ccccc1)c1nc2ccccc2s1` (stereo not drawn), the figure is 6%.

On to `COc1ccccc1NC(=O)NS(=O)(=O)c1ccc(C)cc1`, for which the inhibition is 1.2%.

With `CCOc1c(O)ccc(C2NC(=O)N(C)C(C)=C2C(=O)OC)c1[N+](=O)[O-]` (stereo not drawn), the inhibition is 60.2% (active). For the molecule `CN(CCO)c1cc(N2CCC3(CC2)OCCO3)c2nonc2c1[N+](=O)[O-]`, the inhibition was 34.9%. As for `CCOC(=O)C1(Cc2ccccc2C)CCCN(Cc2cn(C)nc2C)C1` (stereo not drawn), the figure is 12.5%; as for `CCOC(=O)CSc1nc2c(c(=O)[nH]c(=O)n2C)n1CCc1ccccc1`, 8.8%. Regarding `Oc1ccc2ccccc2c1C=Nc1ccc(Cl)cn1`, the inhibition is 75.2% (active). `CCN(CC)c1ccc(C=Nc2ccc(C)cc2C)c(O)c1`: the inhibition was 36.9%.

For the molecule `NC(=O)c1ccc(C(=O)c2ccc([N+](=O)[O-])cc2)cc1`, the inhibition is -7.6%.

As to `O=[N+]([O-])c1cccnc1NCc1cccs1`, the inhibition was 3.1%. As to `O=C(Nc1cccc(S(=O)(=O)Nc2ccccc2Cl)c1)c1ccc(Cl)nc1`, the inhibition was 7.3%.

As to `Cc1ccc2c(c1)NC(C(C)(C)C)CO2` (stereo not drawn), the inhibition was -5.8%.

As to `Nc1ccc2c3c(cccc13)CC2`, the inhibition is 64.4% (active).

Take `CSc1ccccc1NC(=O)COc1ccc(Cl)cc1`: the inhibition is 3.4%. For the molecule `Cc1sc2nc3c(SC(C)C(=O)O)cc(C(=O)c4ccccc4O)cn3c(=O)c2c1C` (stereo not drawn), the inhibition is 69% (active). As for `c1ccc(-n2cnc3ccccc32)cc1`, the inhibition is -1.2%. As for `CC(C)CC1NC(=O)N(CC(=O)N2CCCc3ccccc32)C1=O` (stereo not drawn), the figure is -5.9%; as for `O=C(COC(=O)c1cccnc1)Nc1ccc2c(c1)OCO2`, 17.6%. Take `O=[N+]([O-])c1cc(Cc2ccccc2)cc(C=Nc2ccc(N3CCOCC3)cc2)c1O`: the inhibition is 38.7%.

For the molecule `COc1cccc(CN2CCN(Cc3[nH]c4ccccc4c3C)CC2CCO)c1` (stereo not drawn), the inhibition is -0.2%. As for `Cc1ccc(NC(=O)CN2CCN(CCN=CC3=C(O)CC(C)(C)CC3=O)CC2)cc1`, the figure is -3.9%; as for `CN(C)CCCN1C(=O)c2cccc3c(Br)ccc(c23)C1=O`, 52% (active). As for `CC1(C)Cc2ccccc2/C(=C/C(=O)N2CCCCCC2)N1`, the figure is -22.6%. As for `Cc1ccc2nc(N3CCN(c4ccccc4)CC3)c(C=O)c(=O)n2c1`, the figure is 50.4% (active). As for `CCC1CCCCN1C(=O)c1c[nH]c2ccc(S(=O)(=O)N(C)c3ccc(Cl)cc3)cc2c1=O` (stereo not drawn), the inhibition was 1.6%. As to `Cc1ccccc1NCc1ccccc1O`, the inhibition was 1.6%.

Consider `Cn1c(-c2ccc(F)cc2)cnc1NCc1cc2c(cc1[N+](=O)[O-])OCO2`, for which the inhibition is 15.7%. The value for `c1ccc2c3c(cc(N4CCOCC4)c2c1)OC1(N2CCOCC2)CCCCC1O3` (stereo not drawn) was 60.5% (active).

Take `CC(C)Cc1ccc(/C=C/C(=O)N2CCCCC2)cc1`: the inhibition is 9.7%. Regarding `CCCCc1cc(=O)oc2cc(C)cc(O)c12`, the inhibition is 7.5%. As for `COc1ccc(OC)c(-n2c(N)c(C(=O)NCC3CCCO3)c3nc4ccccc4nc32)c1` (stereo not drawn), the figure is 17.6%; as for `CCCC(=O)NC(c1cccs1)c1cc([N+](=O)[O-])c2cccnc2c1O` (stereo not drawn), 55.7% (active).

Take `CC(C)NC1=C(Cl)C(=O)c2ccccc2C1=O`: the inhibition was -32%. Regarding `Cc1noc(C)c1C(=O)Nc1sc2c(c1C(N)=O)CCC2`, the inhibition is 0.1%. Take `CCOC(=O)c1c(N/N=C/c2ccncc2)n[nH]c1C`: the inhibition was -0.3%. As for `Cc1ccccc1Nc1nnc(SCC(=O)NC(=O)Nc2ccc3c(c2)OCCO3)s1`, the figure is 3.7%; as for `CC(=O)N(C(C)=O)n1c(/C=C/c2cccc([N+](=O)[O-])c2)nc2ccccc2c1=O`, 15.3%; as for `CCOC(=O)Cn1cc(/C=C/[N+](=O)[O-])c2ccccc21`, 8.7%. The value for `O=C(N/N=C/c1c(O)ccc2ccccc12)c1cccc(C(F)(F)F)c1` was 8.4%. As for `Cc1c(/C=N\NC(=O)c2ccc(F)cc2)cnn1C`, the figure is 9.7%; as for `CCC(C)(C)n1nnnc1C(c1ccncc1)N1CCC(C)CC1` (stereo not drawn), -5.6%. Consider `CCC(=O)NC(NC(=S)Nc1cccc2cccnc12)C(Cl)(Cl)Cl` (stereo not drawn), for which the inhibition was 37.8%.

On to `COc1ccc2c(c1)[nH]c1c(=O)n(Cc3ccco3)cnc12`, for which the inhibition is 20.7%.

`O=C(Nc1ccc2nsnc2c1)N1CCCCCC1`: the inhibition was 21.5%.

On to `Cc1cc(C)c(S(=O)(=O)Nc2cccc(S(=O)(=O)NC3=NCCC3)c2)c(C)c1`, for which the inhibition is -4.4%. On to `Cc1ccc(C2CC(=O)N3CN(Cc4ccco4)CSC3=C2C#N)cc1` (stereo not drawn), for which the inhibition is 62.6% (active). The value for `COCCn1c(N)c(C(=O)NCc2cccs2)c2nc3ccccc3nc21` was 62.5% (active). As for `Cc1nnc(SCC(=O)c2ccc(C(C)C)cc2)s1`, the figure is 7.2%; as for `CCCC(=Nc1ccc(N)cc1)C1=C(O)C(C(=O)OC)C(C)(C)CC1=O` (stereo not drawn), 28.8%; as for `O=C(NC1CCCc2ccccc21)c1ccc2c(c1)OCO2` (stereo not drawn), 8.7%. Regarding `c1ccc2c(-n3cnnn3)cccc2c1`, the inhibition is 1.3%.

As for `CNC(=O)c1[nH]cnc1C(=O)N[C@@H](Cc1ccccc1)C(=O)OC(C)(C)C`, the inhibition is 2.7%. As for `CCN(C(=O)COc1cccnc1[N+](=O)[O-])C1CCS(=O)(=O)C1` (stereo not drawn), the figure is 43.2%; as for `COc1ccc(NC2SC(=O)N(CC(=O)O)C2=O)cc1` (stereo not drawn), 12.1%. For `COC(=O)C1=C(C)N(c2ccc(OC)c(OC)c2)C(=O)C1`, the inhibition was -12.5%. As to `Cc1ccc2c(c1)-c1ccccc1S(=O)(=O)N2`, the inhibition is -0.5%. Regarding `O=C(NCc1ccccc1)C1=C[C@H](c2ccc(C(F)(F)F)cc2)C[C@H](OCc2ccc(CO)cc2)O1`, the inhibition is 46.8%. `Fc1ccc(/C=N/N2CCOCC2)c(F)c1`: the inhibition was 8.8%. On to `O=C(COc1cccc2cccnc12)NCc1cccs1`, for which the inhibition was 37.7%. The value for `CCCCCn1c(CN2CC(C)OC(C)C2)nc2c1c(=O)n(C)c(=O)n2C` (stereo not drawn) was 8.9%; that for `O=C(CN1CCN(C2CCCCC2)CC1)Nc1ccc(Br)cc1` was -11.2%.

For `O=C1c2ccccc2C(Nc2ccc3c(c2)OCCO3)N1Cc1ccco1` (stereo not drawn), the inhibition is 0.2%. Consider `C(=N\Nc1nc(N2CCCCCC2)nc(N2CCCCCC2)n1)/c1ccccc1`, for which the inhibition was 23.1%. On to `CCN(CC(=O)NCc1cccs1)C(=O)CCc1c[nH]c2ccccc12`, for which the inhibition was 8.8%.

In the case of `O=C(N/N=C/c1ccc(-c2ccccc2[N+](=O)[O-])o1)[C@H]1C[C@@H]1c1ccccc1`, the inhibition is 63.4% (active).

Regarding `CCn1c(-c2ccccc2Cl)nn(CC(=O)Nc2cc(Cl)ccc2Cl)c1=S`, the inhibition is 4.7%. As for `O=[N+]([O-])c1ccc2cn[nH]c2c1`, the figure is 1.3%; as for `O=C(O)CC1SC(=O)N(Cc2ccccc2)C1=O` (stereo not drawn), 8.1%; as for `CCn1c(SCC(=O)N/N=C/C(C)=C/c2ccco2)nnc1-c1ccccc1`, 43.3%.

The values are drawn from PubChem BioAssay AID1220 (Sanford-Burnham Center for Chemical Genomics, 2008).
